From the supplement of paper PMC10849652
Of roughly 8,800 targets only a part is listed; those with a hit were picked by preference. About 0.5% of all pairs of compound and target were hits. A number with no mark means an inactive call.

Assays:
Assay in all cases: log2 fold change, soluble protein after heating vs DMSO (PISA); higher = thermal stabilisation; K562 lysate, 10 uM; active = over 0.2 and 3.5 SD of the protein, either way, in both replicates (recomputed)
lapatinib = compound: CS(=O)(=O)CCNCc1ccc(-c2ccc3ncnc(Nc4ccc(OCc5cccc(F)c5)c(Cl)c4)c3c2)o1 [lapatinib]
Summary of the method: (§1)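 K562 pellets were dounce-homogenised in PBS pH 7.4 with 1 mM MgCl2, and the crude extract at 1 mg/mL protein was treated with 10 μM compound for 30 min. Aliquots were heated for 3 min across 48°C-58°C, pooled, and brought to 0.5% NP-40 at 4°C; soluble protein was the supernatant after 21,000xg for 90 min. Soluble protein was quantified by TMTpro 16plex LC-MS/MS with channel sums equalised, and reported as log2 fold change in thermal stability against DMSO controls, with values from duplicates.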

pictilisib = compound: CS(=O)(=O)N1CCN(Cc2cc3nc(-c4cccc5[nH]ncc45)nc(N4CCOCC4)c3s2)CC1 [pictilisib]
Summary of the method: as §1

crizotinib = compound: C[C@@H](Oc1cc(-c2cnn(C3CCNCC3)c2)cnc1N)c1c(Cl)ccc(F)c1Cl [crizotinib]
Summary of the method: as §1

[1] = compound: C[C@H](C1=CC=C(C=C1)C(=O)NC2=C3C=CNC3=NC=C2)N
Summary of the method: as §1

duvelisib = compound: C[C@H](Nc1ncnc2nc[nH]c12)c1cc2cccc(Cl)c2c(=O)n1-c1ccccc1 [duvelisib]
Summary of the method: as §1

gandotinib = compound: Cc1cc(Nc2cc(CN3CCOCC3)c3nc(C)c(Cc4ccc(Cl)cc4F)n3n2)n[nH]1 [gandotinib]
Summary of the method: as §1

tozasertib = compound: Cc1cc(Nc2cc(N3CCN(C)CC3)nc(Sc3ccc(NC(=O)C4CC4)cc3)n2)n[nH]1 [tozasertib]
Summary of the method: as §1

doramapimod = compound: Cc1ccc(-n2nc(C(C)(C)C)cc2NC(=O)Nc2ccc(OCCN3CCOCC3)c3ccccc23)cc1 [doramapimod]
Summary of the method: as §1

bafetinib = compound: Cc1ccc(NC(=O)c2ccc(CN3CC[C@H](N(C)C)C3)c(C(F)(F)F)c2)cc1Nc1nccc(-c2cncnc2)n1 [bafetinib]
Summary of the method: as §1

[2] = compound: Cc1cccc(CC(=O)N2CCc3c2ccc(-c2cn(C)c4ncnc(N)c24)c3F)n1
Summary of the method: as §1

UniProt P32780, sequence (P32780 whole entry, looked up): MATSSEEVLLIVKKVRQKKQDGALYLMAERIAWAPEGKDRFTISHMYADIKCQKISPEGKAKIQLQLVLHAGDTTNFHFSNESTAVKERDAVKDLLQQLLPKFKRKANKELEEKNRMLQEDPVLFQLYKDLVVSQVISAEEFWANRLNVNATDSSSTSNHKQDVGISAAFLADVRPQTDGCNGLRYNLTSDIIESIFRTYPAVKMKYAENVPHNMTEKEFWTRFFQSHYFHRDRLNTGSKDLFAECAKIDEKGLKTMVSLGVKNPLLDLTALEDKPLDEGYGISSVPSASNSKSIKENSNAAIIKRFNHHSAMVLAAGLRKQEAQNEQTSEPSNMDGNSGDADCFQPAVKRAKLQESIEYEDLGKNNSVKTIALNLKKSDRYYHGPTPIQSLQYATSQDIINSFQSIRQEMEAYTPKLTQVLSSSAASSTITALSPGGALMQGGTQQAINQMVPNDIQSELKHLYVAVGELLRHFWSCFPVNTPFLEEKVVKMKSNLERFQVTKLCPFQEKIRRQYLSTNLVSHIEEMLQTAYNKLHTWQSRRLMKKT
UniProt Q7Z5Y7, sequence (Q7Z5Y7 whole entry, looked up): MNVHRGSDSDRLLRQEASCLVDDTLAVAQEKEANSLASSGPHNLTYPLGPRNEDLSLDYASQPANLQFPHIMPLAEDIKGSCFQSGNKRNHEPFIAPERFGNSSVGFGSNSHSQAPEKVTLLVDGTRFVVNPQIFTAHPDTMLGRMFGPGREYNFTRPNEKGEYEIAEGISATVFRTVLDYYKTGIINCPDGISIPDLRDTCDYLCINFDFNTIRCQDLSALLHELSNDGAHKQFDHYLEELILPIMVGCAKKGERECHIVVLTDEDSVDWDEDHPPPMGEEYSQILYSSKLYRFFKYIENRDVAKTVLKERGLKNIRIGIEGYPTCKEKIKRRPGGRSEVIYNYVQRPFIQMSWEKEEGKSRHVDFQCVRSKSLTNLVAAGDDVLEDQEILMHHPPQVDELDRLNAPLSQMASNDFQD
UniProt A6NDN3, sequence (A6NDN3 whole entry, looked up): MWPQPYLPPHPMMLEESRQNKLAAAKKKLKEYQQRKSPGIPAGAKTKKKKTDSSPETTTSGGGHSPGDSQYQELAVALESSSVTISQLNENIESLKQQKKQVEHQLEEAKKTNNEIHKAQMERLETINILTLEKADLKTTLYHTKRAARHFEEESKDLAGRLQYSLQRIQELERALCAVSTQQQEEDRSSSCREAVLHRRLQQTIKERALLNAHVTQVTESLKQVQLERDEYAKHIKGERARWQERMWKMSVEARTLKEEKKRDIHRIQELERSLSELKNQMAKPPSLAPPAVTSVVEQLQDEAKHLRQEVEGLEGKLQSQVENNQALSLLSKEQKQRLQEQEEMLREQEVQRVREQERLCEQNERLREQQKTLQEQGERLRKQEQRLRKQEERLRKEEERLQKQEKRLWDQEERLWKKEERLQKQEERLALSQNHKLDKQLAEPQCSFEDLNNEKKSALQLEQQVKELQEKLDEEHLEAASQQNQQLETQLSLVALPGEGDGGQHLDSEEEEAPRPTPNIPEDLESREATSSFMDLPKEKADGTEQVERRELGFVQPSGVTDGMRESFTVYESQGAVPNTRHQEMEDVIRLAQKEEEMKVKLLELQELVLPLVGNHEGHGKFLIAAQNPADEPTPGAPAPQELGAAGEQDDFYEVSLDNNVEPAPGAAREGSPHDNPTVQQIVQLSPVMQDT
UniProt Q9H1B7, sequence (Q9H1B7 whole entry, looked up): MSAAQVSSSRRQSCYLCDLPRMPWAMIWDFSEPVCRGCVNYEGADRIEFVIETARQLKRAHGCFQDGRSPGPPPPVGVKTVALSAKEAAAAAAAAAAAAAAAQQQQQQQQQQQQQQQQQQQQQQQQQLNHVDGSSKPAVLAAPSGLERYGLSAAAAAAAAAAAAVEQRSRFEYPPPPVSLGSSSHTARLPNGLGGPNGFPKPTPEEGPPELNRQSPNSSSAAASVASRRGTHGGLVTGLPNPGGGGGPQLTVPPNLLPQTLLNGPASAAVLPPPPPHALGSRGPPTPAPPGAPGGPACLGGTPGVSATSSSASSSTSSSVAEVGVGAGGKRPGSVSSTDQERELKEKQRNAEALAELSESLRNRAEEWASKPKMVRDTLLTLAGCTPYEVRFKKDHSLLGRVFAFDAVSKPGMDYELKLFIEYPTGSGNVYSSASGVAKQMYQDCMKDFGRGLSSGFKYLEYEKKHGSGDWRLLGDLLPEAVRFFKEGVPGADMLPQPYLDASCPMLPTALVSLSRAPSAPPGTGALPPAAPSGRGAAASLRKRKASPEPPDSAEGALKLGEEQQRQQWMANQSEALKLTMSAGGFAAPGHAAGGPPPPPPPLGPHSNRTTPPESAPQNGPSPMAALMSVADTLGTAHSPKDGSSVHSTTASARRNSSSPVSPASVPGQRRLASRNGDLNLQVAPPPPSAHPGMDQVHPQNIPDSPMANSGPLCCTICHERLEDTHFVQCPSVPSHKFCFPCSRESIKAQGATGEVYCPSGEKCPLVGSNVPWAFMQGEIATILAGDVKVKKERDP
UniProt Q0VDF9, sequence (Q0VDF9 whole entry, looked up): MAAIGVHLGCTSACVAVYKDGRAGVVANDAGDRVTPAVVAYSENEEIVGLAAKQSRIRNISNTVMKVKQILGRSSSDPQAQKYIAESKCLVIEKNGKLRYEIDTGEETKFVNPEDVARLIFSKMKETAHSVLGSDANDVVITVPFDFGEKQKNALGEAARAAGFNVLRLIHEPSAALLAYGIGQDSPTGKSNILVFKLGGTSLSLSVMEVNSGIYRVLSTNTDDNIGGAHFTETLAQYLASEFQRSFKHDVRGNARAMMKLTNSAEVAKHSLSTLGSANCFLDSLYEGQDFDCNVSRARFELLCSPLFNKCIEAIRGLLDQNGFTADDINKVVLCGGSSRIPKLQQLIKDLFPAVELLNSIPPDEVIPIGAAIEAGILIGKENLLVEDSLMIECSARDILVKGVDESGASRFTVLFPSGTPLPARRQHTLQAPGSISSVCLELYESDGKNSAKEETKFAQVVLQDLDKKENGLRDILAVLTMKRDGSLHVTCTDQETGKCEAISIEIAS
UniProt P78347, sequence (P78347 whole entry, looked up): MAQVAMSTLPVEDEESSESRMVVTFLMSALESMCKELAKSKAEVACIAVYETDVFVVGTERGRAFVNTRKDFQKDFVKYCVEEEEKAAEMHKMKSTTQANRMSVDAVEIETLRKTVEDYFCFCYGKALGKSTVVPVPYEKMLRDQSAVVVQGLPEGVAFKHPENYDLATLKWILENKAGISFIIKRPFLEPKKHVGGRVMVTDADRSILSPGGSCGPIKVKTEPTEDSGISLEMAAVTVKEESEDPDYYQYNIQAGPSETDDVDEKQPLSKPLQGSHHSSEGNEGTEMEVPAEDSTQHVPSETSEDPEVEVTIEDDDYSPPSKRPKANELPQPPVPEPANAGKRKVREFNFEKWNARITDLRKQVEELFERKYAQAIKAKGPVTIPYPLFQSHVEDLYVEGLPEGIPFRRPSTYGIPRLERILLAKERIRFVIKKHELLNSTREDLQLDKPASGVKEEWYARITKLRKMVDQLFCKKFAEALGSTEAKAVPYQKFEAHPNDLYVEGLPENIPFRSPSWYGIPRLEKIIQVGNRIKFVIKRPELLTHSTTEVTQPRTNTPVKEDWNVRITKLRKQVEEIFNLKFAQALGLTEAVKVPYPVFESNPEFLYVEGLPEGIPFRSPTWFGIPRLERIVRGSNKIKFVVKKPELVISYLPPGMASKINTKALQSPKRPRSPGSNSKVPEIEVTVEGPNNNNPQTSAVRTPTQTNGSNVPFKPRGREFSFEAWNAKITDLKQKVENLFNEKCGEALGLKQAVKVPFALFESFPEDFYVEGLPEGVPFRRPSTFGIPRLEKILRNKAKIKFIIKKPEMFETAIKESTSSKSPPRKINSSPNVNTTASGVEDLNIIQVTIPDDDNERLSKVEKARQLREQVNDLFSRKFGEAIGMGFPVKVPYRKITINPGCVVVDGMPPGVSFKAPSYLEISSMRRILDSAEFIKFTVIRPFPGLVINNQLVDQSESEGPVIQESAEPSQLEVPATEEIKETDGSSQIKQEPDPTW
UniProt Q8IYU2, sequence (Q8IYU2 whole entry, looked up): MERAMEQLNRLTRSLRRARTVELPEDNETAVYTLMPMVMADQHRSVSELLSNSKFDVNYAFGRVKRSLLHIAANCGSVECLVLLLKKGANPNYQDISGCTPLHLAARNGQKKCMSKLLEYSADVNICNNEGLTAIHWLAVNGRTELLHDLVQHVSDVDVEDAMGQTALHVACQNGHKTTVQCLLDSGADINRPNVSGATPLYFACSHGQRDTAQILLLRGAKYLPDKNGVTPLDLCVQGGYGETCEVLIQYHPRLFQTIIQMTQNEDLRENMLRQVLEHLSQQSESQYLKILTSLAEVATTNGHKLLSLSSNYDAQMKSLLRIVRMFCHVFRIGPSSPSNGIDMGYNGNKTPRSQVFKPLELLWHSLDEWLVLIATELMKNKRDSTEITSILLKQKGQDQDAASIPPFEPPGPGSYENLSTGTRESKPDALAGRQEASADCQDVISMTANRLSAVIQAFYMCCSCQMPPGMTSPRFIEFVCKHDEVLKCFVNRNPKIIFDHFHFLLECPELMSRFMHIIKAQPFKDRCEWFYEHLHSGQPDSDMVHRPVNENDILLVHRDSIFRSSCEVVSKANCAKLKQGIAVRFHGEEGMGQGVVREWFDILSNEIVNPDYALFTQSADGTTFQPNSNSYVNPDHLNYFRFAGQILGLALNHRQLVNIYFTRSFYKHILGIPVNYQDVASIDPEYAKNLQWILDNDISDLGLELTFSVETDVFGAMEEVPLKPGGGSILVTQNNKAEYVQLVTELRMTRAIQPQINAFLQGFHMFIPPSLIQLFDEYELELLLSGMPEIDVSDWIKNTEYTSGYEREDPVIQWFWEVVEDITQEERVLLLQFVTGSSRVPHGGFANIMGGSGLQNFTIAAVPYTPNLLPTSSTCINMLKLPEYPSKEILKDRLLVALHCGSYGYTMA

| Target | log2 fold change (lapatinib) | log2 fold change (pictilisib) | log2 fold change (crizotinib) | log2 fold change [1] | log2 fold change (duvelisib) | log2 fold change (gandotinib) | log2 fold change (tozasertib) | log2 fold change (doramapimod) | log2 fold change (bafetinib) | log2 fold change [2] |
| --- | --- | --- | --- | --- | --- | --- | --- | --- | --- | --- |
| KHDRBS1 (UniProt Q07666) | -0.035 | 0.024 | 0.025 | 0.046 | 0.005 | -0.08 | 0.008 | -0.017 | 0.039 | -0.031 |
| H4C1 (UniProt P62805) | -0.043 | -0.069 | 0.032 | 0.003 | -0.16 | 0 | -0.027 | 0.006 | 0.059 | -0.044 |
| HSD17B12 (UniProt Q53GQ0) | 0.31 (active) | -0.034 | -0.025 | -0.158 | -0.08 | 0.41 (active) | 0.011 | 0.047 | -0.019 | 0.149 |
| IMPDH2 (UniProt H0Y4R1) | 0.074 | -0.133 | 0.19 | -0.056 | 0.011 | 0.16 | -0.028 | 0.028 | 0.022 | 0.065 |
| INTS5 (UniProt Q6P9B9) | -0.688 | 0.018 | -0.082 | 0.048 | -0.022 | -0.235 | 0.009 | -0.002 | -0.092 | 0.054 |
| GTF2I (UniProt P78347) | -0.005 | -0.011 | -0.039 | -0.01 | 0.016 | -0.086 | -0.004 | 0.018 | -0.066 | 0.027 |
| HSPA14 (UniProt Q0VDF9) | -0.016 | 0.023 | -0.02 | -0.038 | 0.007 | -0.039 | 0.018 | 0.003 | -0.026 | 0.037 |
| ISOC2 (UniProt Q96AB3) | -0.036 | 0.038 | 0.023 | 0.05 | -0.038 | -0.076 | -0.065 | -0.014 | -0.058 | 0.095 |
| HDLBP, A0A024R4E5 | 0.005 | -0.017 | -0.028 | 0.002 | -0.003 | -0.03 | 0.006 | 0.018 | -0.049 | 0.013 |
| INTS8 (UniProt Q75QN2) | 0.028 | 0.104 | -0.046 | 0.015 | -0.051 | -0.163 | 0.04 | 0.021 | -0.142 | 0.036 |
| IARS (UniProt P41252) | -0.032 | -0.006 | -0.045 | 0.059 | -0.001 | -0.13 | 0.013 | 0.016 | -0.015 | -0.041 |
| GRK6 isoform 2 (UniProt P43250) | -0.122 | -0.088 | 0.084 | -0.066 | -0.04 | 0.058 | -0.063 | 0.046 | 0.065 | 0.028 |
| KCTD20 (UniProt Q7Z5Y7) | -0.064 | 0.039 | -0.077 | 0.006 | -0.082 | 0.006 | -0.119 | -0.01 | 0.007 | -0.005 |
| HACE1 (UniProt Q8IYU2) | -0.05 | 0.005 | 0.026 | -0.491 (active) | 0.033 | 0.302 | -0.036 | 0.015 | -0.036 | 0.426 |
| HMGCL (UniProt P35914) | -0.005 | -0.029 | 0.012 | 0.033 | 0.002 | -0.029 | 0.026 | 0.008 | -0.016 | -0.031 |
| HAUS3 (UniProt Q68CZ6) | -0.011 | -0.001 | -0.084 | 0.013 | -0.042 | -0.059 | 0.014 | -0.034 | -0.11 | 0.079 |
| GSK3B isoform 2 (UniProt P49841) | -0.083 | 0.191 | 0.003 | 0.018 | -0.02 | 0.59 | -0.078 | 0.03 | -0.041 | -0.06 |
| GOLGA6B (UniProt A6NDN3) | -0.105 | -0.061 | -0.193 | -0.105 | 0.121 | 0.109 | 0.027 | -0.381 | -0.04 | 0 |
| GMDS (UniProt O60547) | -0.019 | -0.035 | -0.01 | 0.004 | 0.012 | -0.013 | -0.016 | 0.018 | 0.001 | -0.021 |
| GTF2H1 (UniProt P32780) | -0.03 | -0.017 | -0.028 | 0.032 | 0.023 | 0.035 | -0.019 | -0.001 | -0.03 | -0.021 |
| IARS2 (UniProt Q9NSE4) | -0.023 | -0.013 | -0.01 | 0.19 | -0.007 | -0.057 | 0.02 | 0.011 | -0.002 | -0.049 |
| HNRNPD isoform 2 (UniProt Q14103) | 0.047 | 0.043 | 0.034 | 0.559 (active) | 0.015 | -0.085 | 0.004 | -0.023 | 0.095 | -0.108 |
| GSTM2 (UniProt P28161) | -0.024 | -0.011 |  | 0.121 | -0.067 | -0.042 | 0.02 |  | -0.011 | -0.079 |
| IRF2BPL (UniProt Q9H1B7) | 0.017 | 0.024 | -0.006 | -0.216 | 0.006 | 0.07 | -0.005 | -0.004 | -0.015 | 0.075 |
